Reference: PubChem BioAssay AID434973 (Sanford-Burnham Center for Chemical Genomics, 2010)
The whole screen tested about 330,000 compounds, of which about 4,900 (1.5%) were called active. The entries come from a sample that favours actives as a whole. A number with no mark means an inactive call.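 The calls were made as follows: active = inhibition above about 50% at the single test dose (limit read from the data); inactive = the rest.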

These compounds were tested against Sentrin-specific protease 7 (Homo sapiens) (UniProt Q9BQF6) (assay: SENP7 protease inhibitors, primary screen, biochemical, luminescence, uHTS (AID 434973;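 also: plate controls were DMSO with enzyme for no effect and no enzyme buffer wells for full effect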)). Conditions: recombinant SENP7, Z-RLRGG-aminoluciferin luminescence, 40 min; at 5 µM; active compounds read high.

Row | Compound | inhibition
1 | O=C(Nc1ccc(Cl)cc1)c1cc2nc(C3CC3)cc(C(F)(F)F)n2n1 | 2.83%
2 | Cc1ccnc(NC(=O)CCCOc2ccccc2)c1 | -12.2%
3 | Cc1ccnc(-n2sc3ccccc3c2=O)n1 | -5.5%
4 | O=C1c2ccccc2C(=O)N1Cc1cc(-c2ccccc2Cl)no1 | -0.976%
5 | COc1cc(NC(=O)c2cncc(-c3ccc(C#N)cc3)c2)cc(C(=O)Nc2cccc(C(F)(F)F)c2)c1 | -7.54%
6 | N/C(=N\OC(=O)c1ccc([N+](=O)[O-])cc1)c1ccccn1 | 94.8% (active)
7 | CCCCN(CC)C(=O)c1ccccc1Oc1ccccc1 | 6.13%
8 | CCCC(=O)Nc1nnc(CC(=O)OCC)s1 | -2.16%
9 | COc1ccc(C2c3c(C)nn(-c4ccccc4)c3NC(=O)N2c2ccccc2)cc1 (stereo unspecified) | 3.05%
10 | O=C(c1cccc([N+](=O)[O-])c1)N1CCN(C(=O)c2ccco2)CC1 | 3.1%
11 | CC(NCc1ccccc1OC1CCCC1)c1ccccc1 (stereo unspecified) | 8.44%
12 | O=C(Nc1ccccc1F)c1ccc2c(c1)OCO2 | 67.5% (active)
13 | Cc1ccc(-c2cc(N)on2)cc1 | -4.29%
14 | Cc1noc(C)c1COC(=O)COc1ccc(-c2ccccc2)cc1 | 6.3%
15 | O=C(NCCC1=CCCCC1)C1CCN(Cc2cnn(-c3ccccc3)c2-n2cccc2)CC1 | -3.45%
16 | COc1ccc(NS(=O)(=O)c2cc(C(=O)Nc3ccccc3C(=O)O)ccc2C)cc1 | 9.65%
17 | COc1ccccc1-c1nnc(NC(=O)c2ccc3ncsc3c2)o1 | 4.87%
18 | O=C(/C=C/c1ccco1)Nc1ccc(Oc2ccccc2)cc1 | 63.9% (active)
19 | O=[N+]([O-])c1c(NCCO)cc(Sc2nc3ccccc3s2)c2nonc12 | 79.2% (active)
20 | CCc1cc(C(=O)Nc2nnc(C3CC3)s2)sc1C | -5.93%
21 | CCCOc1ccc(C(=O)NCCc2ccccc2)cc1 | 78.1% (active)
22 | O=C(Nc1ccc2c(c1)OCCO2)c1ccoc1 | -0.659%
23 | Cc1cccc(NC(=O)CSc2nc3c(c(=O)[nH]2)CCC3)c1C | -1.39%
24 | COCCNc1cc(-c2ccccc2)nc2cc(-c3cccc(F)c3)nn12 | -7.71%

Row | Compound | inhibition
25 | O=c1ccc2cc(S(=O)(=O)NCCCc3ccccc3)ccc2[nH]1 | 4.36%
26 | O=C(CNCCC1=CCCCC1)Nc1ccccc1N1CCCCCC1 | -5.33%
27 | O=C(O)c1cccc(N=NN2CCCCCC2)c1 | 77.8% (active)
28 | CCC(C)C(N=C1NS(=O)(=O)c2ccccc21)C(=O)N1CCC(C)CC1 (stereo unspecified) | 2.08%
29 | O=C(Nc1ccccc1)c1ccc2nsnc2c1 | 35.8%
30 | Cc1cc(C(=O)Nc2nnc(C3CC3)s2)c(C)s1 | 77% (active)
31 | COC(=O)c1ccc(NCC(=O)N2CCCCCC2)cc1 | -4.94%
32 | Cc1cc2oc(=O)cc(CN3CCN(S(=O)(=O)c4cccs4)CC3)c2cc1C(C)C | 8.53%
33 | [O-][N+]12CCCCC1CCCC2CO (stereo unspecified) | 5.46%
34 | O=C(/C=C/c1ccc2c(c1)OCO2)NCc1cn2cc(Cl)ccc2n1 | 0.536%
35 | O=[N+]([O-])c1ccccc1N/N=C1\CCc2ccccc21 | 54% (active)
36 | CCOC(=O)CSc1nnc(NC(=O)C2CC(=O)N(c3ccc(F)cc3)C2)s1 (stereo unspecified) | -6.57%
37 | Cc1ccc2nc(/C(C#N)=C\c3ccc(OC(=O)c4cccs4)cc3)[nH]c2c1 | -1.03%
38 | CN(CCC(=O)Nc1cc(S(=O)(=O)N(C)C)ccc1Cl)CC(=O)Nc1ccc(F)cc1 | 4.2%
39 | Nc1ccc(-c2nnc(-c3ccc(-c4ccccc4)cc3)o2)cc1 | 70.3% (active)
40 | CCO[C@@H]1OC(C(=O)NC2CC2)=C[C@H](C)[C@H]1CCCO | 6.12%
41 | Nc1nonc1-n1nnc(C(=O)N/N=C/c2ccc(Cl)cc2)c1-c1ccc2c(c1)OCO2 | -3.14%
42 | CCNc1nc(N)nc(Oc2ccc(OCC)nn2)n1 | 73.1% (active)
43 | Cc1nc2nc(CSc3nc4ccccc4s3)cc(=O)n2[nH]1 | -13.3%
44 | O=c1c2ccccc2ncn1/N=C/c1ccccc1 | 88.5% (active)
45 | COC(=O)C1=C(C)N(c2ccc(C)cc2)/C(=C/c2ccc(O)cc2)C1=O | 8.14%
46 | CC(C)C(=O)Nc1ccc(C(=O)NNC(=O)c2cccs2)cc1 | -0.683%
47 | O=C1Nc2cc(C(=O)N3CCN(c4ccc(F)cc4)CC3)ccc2NC1CSCc1cccc(F)c1 (stereo unspecified) | 8.91%
48 | CCCCc1cc(=O)oc2cc(C)cc(OCc3nn[nH]n3)c12 | 1.78%

Row | Compound | inhibition
49 | Cn1c(N)c(C(=O)COC(=O)C23CC4CC(CC(C4)C2)C3)c(=O)n(C)c1=O | -1.02%
50 | CCOc1cc(/C=N/NC(=O)c2cc(-c3ccccc3)nc3ccccc23)ccc1O | -1.26%
51 | O=C(/C=C/c1ccc2c(c1)OCO2)NCc1ccc(F)cc1 | -2.53%
52 | CC(=O)Nc1ccc(CN2CCC(Oc3ccc(C(=O)N4CCCC4)cc3)CC2)cc1 | 0.753%
53 | Cc1ccc(Nc2nc(-c3ccc(O)cc3O)cs2)nc1 | -5.69%
54 | Cc1ccc(/C=N/NC(=O)c2cc3ccccc3cc2O)o1 | 19%
55 | O=C(CC(O)(C(F)(F)F)C(F)(F)F)Nc1ccc(Cl)c(Cl)c1 | 2.83%
56 | Cc1noc(C)c1COc1ccc2ccc(=O)oc2c1 | -8.22%
57 | Cc1nc(-c2ccc([N+](=O)[O-])cc2)c(-c2ccccc2)o1 | -7.84%
58 | CCCCN(C(=O)C1=NN(c2cc(C)ccc2C)C(=O)CC1)c1c(N)n(CCC)c(=O)[nH]c1=O | 1.8%
59 | COc1ccccc1C(=O)NNC(=O)c1ccc(NC(=O)c2ccccc2)cc1 | 11.6%
60 | O=C(COC(=O)c1ccccn1)NNC(=O)c1ccc([N+](=O)[O-])cc1 | 4.18%
61 | Cc1noc(C)c1C(=O)NC(C)c1ccc2c(c1)OCO2 (stereo unspecified) | 1.47%
62 | OC(COCC1COc2ccccc2O1)CN1CCN(c2ccc(F)cc2)CC1 (stereo unspecified) | -0.332%
63 | CSc1ccc(C#N)cc1NC(=O)c1ccc(Cl)cc1 | 0.394%
64 | Cc1ccc(OCC(=O)N2CCN(S(=O)(=O)c3ccc(Cl)s3)CC2)cc1C | 8.22%
65 | CCC(=O)Nc1ccc(C(=O)NNC(=O)c2ccc(Cl)cc2)cc1 | -16.2%
66 | CC(=NCc1ccco1)c1c(C(F)(F)F)[nH]n(-c2nc3ccccc3s2)c1=O | 98.9% (active)
67 | O=C(NCc1cccc(Cl)c1)C1=CC=CN2CCS(=O)(=O)N=C12 | -0.294%
68 | Cc1noc(C)c1CSCC(=O)Nc1nc2ccc(Oc3ccccc3)cc2s1 | 7.89%
69 | COc1ccccc1-c1nnc(-c2ccc(F)cc2)o1 | 50.3% (active)
70 | Cc1ccccc1C(=O)N1CCN(c2ccc(NC(=O)c3cccs3)cc2)CC1 | -2.29%
71 | Cc1ccc(C)c(N2C(=O)CS/C2=N\NC(=O)c2ccccc2Cl)c1 | -12.9%
72 | CC(C)(C)NC(=O)c1ccc(Cn2cc(C(F)(F)F)ccc2=O)cc1 | -6.25%

Row | Compound | inhibition
73 | COc1ccc(C(=O)O/N=C(\N)c2ccccn2)cc1[N+](=O)[O-] | 10.4%
74 | O=C(CN1C(=O)NC2(CCCC2)C1=O)OCCOc1ccc(F)cc1 | 2.48%
75 | CCc1cc(=O)oc2cc(OCC(=O)N3CCCc4ccccc43)ccc12 | -13.1%
76 | CN1C(=O)c2cccc3c(N)ccc(c23)C1=O | -3.67%
77 | Cc1sc(NC(=O)c2ccc3ncsc3c2)c(C(N)=O)c1C | 77.9% (active)
78 | COc1ccc(-c2csc(Nc3ccccn3)n2)cc1 | 86.2% (active)
79 | COC(=O)Cc1csc(/N=C/c2c(O)n(-c3cccc(C(F)(F)F)c3)c(=O)c3ccccc23)n1 | -1.46%
80 | CSc1ccc(/C=N/NC(=O)c2cccc(Cl)c2)cc1 | 96% (active)
81 | Cc1cccc(N(CC(=O)N=Nc2c(O)[nH]c3ccccc23)S(C)(=O)=O)c1C | 5.39%
82 | Cc1cc2nc(-c3ccc(NC(=O)c4cccnc4)cc3)oc2cc1C | -3.95%
83 | COc1ccc(/C=N/Nc2ccccc2C(=O)O)cc1 | 94.3% (active)
84 | Cc1ccc(-n2c(C)cc(C(=O)CSc3nnc4ccccn34)c2C)cc1 | -18.4%
85 | S=C(Nc1ccc2c(c1)OCO2)N1CCCC1 | -4.52%
86 | COc1ccc(OCC(=O)Nc2ccc(NC(=O)c3ccco3)c(C)c2)cc1 | -4.14%
87 | O=C(Nc1ncc([N+](=O)[O-])s1)C1COc2ccccc2O1 (stereo unspecified) | 96.7% (active)
88 | CCCc1ccc(OCCNC(=O)c2ccco2)cc1 | -0.541%
89 | c1c2c(cc3sc(N4CCCCC4)nc13)OCCO2 | 97.8% (active)
90 | O=C(O)c1ccc(S(=O)(=O)N2CCOCC2)o1 | -7.75%
91 | O=C(O)Cc1ccc(NC(=O)Nc2cccc3ccccc23)cc1 | 18.4%
92 | Cn1nc(-c2ccccc2)c(-c2nc(-c3ccc(Cl)cc3)no2)c1Cl | 1.67%
93 | Cn1c(COc2ccc(Cl)cc2)nc2ccccc2c1=O | -3.98%
94 | O=[N+]([O-])c1cc(S(=O)(=O)CCCN2CCOCC2)ccc1F | -6.87%
95 | CCOc1ccc(NC(=S)N2CCC(NC(=O)c3ccccc3)CC2)cc1 | -5.22%
96 | CCC1CCCCN1CCNC(=O)c1[nH]c(C)c(C(C)=O)c1C (stereo unspecified) | 0.149%
